Assay [1] is described as follows: yeast TOR pathway RPL19A-GFP modulators, primary screen, cell-based, S. cerevisiae, multiplex flow cytometry (AID 1862; in the data active = percent of DMSO control GFP below about 86%;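 also: lower values mimic rapamycin by blocking the RPL19A rise seen in DMSO cells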). The note with it: S. cerevisiae RPL19A-GFP strain, flow cytometry fluorescence, 3 h; at 10 µM; stronger effect = lower value. (A flow cytometer gives signals particle by particle.)
Assay [2] can be described thus: modulators of MEP2-GFP levels in yeast, primary screen, S. cerevisiae, multiplex flow cytometry (AID 1867;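 active = GFP response, as percent of the DMSO control, above the screen-wide mean plus 3 SD, about 139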;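 also: median GFP channel fluorescence of barcode-gated MEP2-GFP cells measured by flow cytometry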). The note with it: S. cerevisiae MEP2-GFP strain, 3 h, at 10 µM, stronger effect = higher value, 100% means same as DMSO wells.
Assay [3] in a line: modulators of CIT2-GFP expression in yeast, primary screen, S. cerevisiae, GFP fusion, multiplex flow cytometry (AID 1870;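 active = percent response above a set limit, the screen-wide mean plus 3 SD, cut at about 130% in these data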;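 also: barcoded CIT2-GFP strain pooled with four other GFP strains with rapamycin as positive control; median GFP fluorescence per well over plate mean of DMSO wells so 100% = DMSO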). The note with it: 3 h, at 10 µM, stronger effect = higher value.
Assay [4] in a line: modulators of LAP4-GFP expression in yeast, primary screen, S. cerevisiae, multiplex flow cytometry (AID 1873;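 active = GFP signal, as percent of the solvent control, above the screen mean plus 3 SD, about 149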). The conditions noted are these: 3 h, at 10 µM, stronger effect = higher value.
The nature of assay [5]: modulators of AGP1-GFP expression in yeast TOR pathway, primary screen, cell-based, multiplex flow cytometry, S. cerevisiae (AID 1887;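 active = GFP signal above the screen-wide mean plus 3 SD, that is over about 124.5% of the solvent control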;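 also: AGP1-GFP fusion strain of S. cerevisiae within a five-strain barcoded multiplex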). The note with it: 3 h, at 10 µM, stronger effect = higher value.
A short description of assay [6]: inhibitors of CD8+ T cell-vesicle binding, pilot screen, LFA-1/ICAM-1 modulator project, MLPCN validation set, flow cytometry (AID 2523;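 active = response below a set limit, under 55% cells CD8-positive and vesicle-bound, and CD8 cells' 90th-percentile brightness under 279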;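 as to vesicle binding response: mean PE anti-B7-1 fluorescence of CD8+ cells relative to row control; 100% = QL9-loaded vesicles with DMSO vehicle in the same plate row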). The conditions noted are these: 2C mouse CD8+ T cells, at 7 µM, stronger effect = lower value; double positive events: measured here: CD8+/vesicle+ event percentage.
For assay [7], the target named is Integrin beta-1 (Homo sapiens) + Integrin alpha-4 (Homo sapiens) (UniProt P13612+P05556). As to the kind of experiment: inhibition of HUTS-21 binding to VLA-4, pilot screen, VLA-4 allosteric modulator project, U937 cells, HUTS-21 mAb, flow cytometry, validation set (AID 2674;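 active = inhibition above 50%, about 3 SD of the validation set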;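 also: antibody binding induced by the VLA-4 ligand LDV present at three times its Kd; 0% = LDV ligand with antibody and no compound and 100% = antibody without LDV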). The conditions noted are these: HUTS-21 LIBS mAb binding, at 6.7 µM, stronger effect = higher value, binding induced by LDV ligand.

The nature of assay [8]: superoxide lowering in aged yeast cells, pilot screen, validation compound set (AID 2706;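 active = superoxide response below 65% of plate, a cut near 3 SD across the whole screen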;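 also: yeast exposed to compound for one week at 30 degrees C before staining; 100% = mean of all compound wells on the same plate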). The conditions noted are these: S. cerevisiae aging, superoxide DHE fluorescence; at 10 µM; stronger effect = lower value.
The target of assay [9] is Beta-adrenergic receptor kinase 1 (Homo sapiens) (UniProt P25098). Briefly: GRK2 binders displacing RNA aptamer, biochemical, validation, human GRK2, bead flow cytometry (AID 488806). The note with it: bead-bound GRK2, FAM-aptamer displacement, at 10 µM, stronger effect = higher value.
The target of assay [10] is Beta-2 adrenergic receptor (Homo sapiens) (UniProt P07550). As to the kind of experiment: beta2AR agonists driving receptor internalization, pilot screen, cell-based, FAP fluorogen, flow cytometry, validation set (AID 504459;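 active = percent response above 42, roughly 3 SD of non-fluorescent test compounds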;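 also: agonist-driven loss of surface beta2AR via internalization measured by FAP dye flow cytometry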). The note with it: Am2.2-beta2AR cells, FAP surface receptor flow cytometry; at 10 µM; stronger effect = higher value.
The target in assay [11] is AP-2 complex subunit beta (Homo sapiens) (UniProt P63010). Briefly: inhibitors of arrestin peptide binding to AP2, pilot screen, biochemical, validation set, GST-AP2 beads, flow cytometry (AID 504541;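 active = inhibition above 54%, about 3 SD of non-fluorescent compounds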;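 also: AP2 carries R879A mutation and is captured from E. coli lysate; bead-bound FITC arrestin peptide fluorescence measuring arrestin peptide binding to AP2; 0% = DMSO wells and 100% = excess unlabeled arrestin peptide control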). The conditions noted are these: FITC arrestin peptide, at 10 µM, stronger effect = higher value, AP2 beta2 appendage fragment, R879A mutant.
Assay [12] can be described thus: yeast V-ATPase proton transport modulators, S. cerevisiae, pHLuorin, HTS validation (AID 504600; in the data active = response above about 15%;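 also: plate controls were DMSO for no effect and reference compound for full effect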). The conditions noted are these: S. cerevisiae pHLuorin cytosolic pH, at 10 µM, stronger effect = higher value.
Assay [13] concerns anti-desmoglein-3 scFv antibody binding to human DSG3. As to the kind of experiment: inhibitors of anti-DSG3 scFv binding to DSG3, pilot screen, biochemical, validation compound set, bead-based, flow cytometry (AID 588368;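 active = binding below the plate cutoff, the plate median minus 3 SD, with a reading above zero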;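 also: signal is the median channel fluorescence of bead-bound GFP antibody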). The note with it: Protein G beads, DSG3-Fc, scFv-GFP binding, at 10 µM, stronger effect = lower value.
The nature of assay [14]: inhibitors of fungal efflux pumps CDR1, CDR2, MDR1, pilot screen, validation compound set, multiplex, phenotypic (AID 588506;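 active = efflux inhibition above 0.42, the validation set average plus 4 SD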;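 also: Nile Red retained in cells so higher fluorescence means more efflux inhibition; 0 = negative control wells and 1 = enniatin B 25 µM full block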). The note with it: S. cerevisiae pump-expressing triplex, Nile Red efflux flow cytometry; at 10 µM; stronger effect = higher value; the pumps come from Candida albicans.
The target in assay [15] is ATP-binding cassette sub-family B member 6 (Homo sapiens) (UniProt Q9NP58). As to the kind of experiment: ABCB6 transporter inhibitors, pilot screen, K562-ABCB6 cells, flow cytometry, validation set (AID 588550;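 active = inhibition above the screen-wide mean plus 3 SD, about 51%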;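 also: 0% = DMSO wells and 100% = benzethonium chloride 70 µM positive control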). The note with it: K562-ABCB6 porphyrin accumulation, 1 h, at 10 µM, stronger effect = higher value.
Assay [16] is described as follows: promoters of myeloid differentiation in arrested cells, primary screen, cell-based, GFP/MAC1 double positive, flow cytometry, validation set (AID 588685;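 active = differentiation response of at least 50%, scaled between solvent and reference control, from cells with both markers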;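 also: compound exposure lasts four days before antibody staining and flow analysis; 0% = DMSO wells and 100% = 5 µM fulvestrant positive control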). The conditions noted are these: ER-HoxA9 marrow cells, stronger effect = higher value, normalized: vehicle 0, fulvestrant 100.

Results filed as inconclusive are left out. Active and inactive are the calls of the source.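 The calls were made as follows, unless noted: active = aptamer binding inhibition above 30%, about 3 SD of noise from non-fluorescent compounds; inactive = inhibition at or below 30%.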

Chain of Beta-2 adrenergic receptor (Homo sapiens) (P07550 whole entry, looked up): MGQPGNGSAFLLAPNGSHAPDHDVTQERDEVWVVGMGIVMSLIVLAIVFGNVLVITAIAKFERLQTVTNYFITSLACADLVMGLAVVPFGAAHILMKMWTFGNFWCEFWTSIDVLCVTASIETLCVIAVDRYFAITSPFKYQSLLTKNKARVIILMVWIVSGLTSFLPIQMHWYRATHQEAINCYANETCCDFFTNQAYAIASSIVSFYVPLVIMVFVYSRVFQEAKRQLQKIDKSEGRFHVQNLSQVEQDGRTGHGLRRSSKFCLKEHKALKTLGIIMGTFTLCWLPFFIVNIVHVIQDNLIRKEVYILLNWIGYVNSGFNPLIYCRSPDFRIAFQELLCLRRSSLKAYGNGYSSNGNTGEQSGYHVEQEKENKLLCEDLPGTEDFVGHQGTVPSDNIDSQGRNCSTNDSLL
Chain of AP-2 complex subunit beta (Homo sapiens) (P63010 whole entry, looked up, the tested form may be a part, one chain of several): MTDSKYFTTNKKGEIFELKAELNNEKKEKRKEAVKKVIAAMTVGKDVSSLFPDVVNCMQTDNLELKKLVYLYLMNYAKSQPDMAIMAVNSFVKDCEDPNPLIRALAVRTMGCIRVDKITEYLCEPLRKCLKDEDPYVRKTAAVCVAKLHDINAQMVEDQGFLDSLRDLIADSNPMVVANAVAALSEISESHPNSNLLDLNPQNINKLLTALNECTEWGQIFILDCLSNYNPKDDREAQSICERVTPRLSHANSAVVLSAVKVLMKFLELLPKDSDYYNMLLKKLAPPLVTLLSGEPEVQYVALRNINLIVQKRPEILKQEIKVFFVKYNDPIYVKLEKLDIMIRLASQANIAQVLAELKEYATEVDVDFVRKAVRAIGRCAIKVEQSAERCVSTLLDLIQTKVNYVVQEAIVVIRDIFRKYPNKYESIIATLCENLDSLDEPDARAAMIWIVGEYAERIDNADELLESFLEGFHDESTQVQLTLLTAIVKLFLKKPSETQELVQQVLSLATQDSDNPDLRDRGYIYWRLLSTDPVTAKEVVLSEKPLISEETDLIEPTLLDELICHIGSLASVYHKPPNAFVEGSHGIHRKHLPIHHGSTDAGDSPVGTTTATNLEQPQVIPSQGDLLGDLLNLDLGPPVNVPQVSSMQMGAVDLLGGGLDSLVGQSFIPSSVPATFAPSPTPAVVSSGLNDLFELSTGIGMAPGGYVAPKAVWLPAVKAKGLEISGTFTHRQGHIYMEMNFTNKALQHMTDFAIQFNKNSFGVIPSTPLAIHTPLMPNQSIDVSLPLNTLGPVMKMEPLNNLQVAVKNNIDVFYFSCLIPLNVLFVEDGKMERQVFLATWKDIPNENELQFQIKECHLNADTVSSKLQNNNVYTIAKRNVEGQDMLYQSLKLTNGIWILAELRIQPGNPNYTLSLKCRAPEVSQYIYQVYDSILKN
Chain of Beta-adrenergic receptor kinase 1 (Homo sapiens) (P25098 whole entry, looked up): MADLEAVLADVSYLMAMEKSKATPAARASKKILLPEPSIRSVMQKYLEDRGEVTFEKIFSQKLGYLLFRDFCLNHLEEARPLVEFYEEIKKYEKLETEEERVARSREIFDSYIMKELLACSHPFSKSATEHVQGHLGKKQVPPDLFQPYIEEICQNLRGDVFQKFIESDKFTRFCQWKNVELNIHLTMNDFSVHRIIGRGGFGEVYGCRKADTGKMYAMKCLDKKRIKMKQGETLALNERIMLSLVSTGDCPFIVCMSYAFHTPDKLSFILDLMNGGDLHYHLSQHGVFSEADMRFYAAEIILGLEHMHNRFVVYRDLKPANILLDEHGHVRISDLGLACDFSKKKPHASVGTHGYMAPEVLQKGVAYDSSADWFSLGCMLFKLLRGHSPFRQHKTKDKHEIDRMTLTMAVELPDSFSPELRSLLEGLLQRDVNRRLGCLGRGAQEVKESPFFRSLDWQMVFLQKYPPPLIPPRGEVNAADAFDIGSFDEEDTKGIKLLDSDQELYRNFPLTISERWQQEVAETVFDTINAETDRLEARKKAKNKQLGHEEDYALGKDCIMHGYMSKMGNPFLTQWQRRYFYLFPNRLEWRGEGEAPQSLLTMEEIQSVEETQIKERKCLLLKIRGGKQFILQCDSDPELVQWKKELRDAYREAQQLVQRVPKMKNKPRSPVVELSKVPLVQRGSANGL
Chain of Integrin beta-1 (Homo sapiens) + Integrin alpha-4 (Homo sapiens) (P05556 whole entry, looked up): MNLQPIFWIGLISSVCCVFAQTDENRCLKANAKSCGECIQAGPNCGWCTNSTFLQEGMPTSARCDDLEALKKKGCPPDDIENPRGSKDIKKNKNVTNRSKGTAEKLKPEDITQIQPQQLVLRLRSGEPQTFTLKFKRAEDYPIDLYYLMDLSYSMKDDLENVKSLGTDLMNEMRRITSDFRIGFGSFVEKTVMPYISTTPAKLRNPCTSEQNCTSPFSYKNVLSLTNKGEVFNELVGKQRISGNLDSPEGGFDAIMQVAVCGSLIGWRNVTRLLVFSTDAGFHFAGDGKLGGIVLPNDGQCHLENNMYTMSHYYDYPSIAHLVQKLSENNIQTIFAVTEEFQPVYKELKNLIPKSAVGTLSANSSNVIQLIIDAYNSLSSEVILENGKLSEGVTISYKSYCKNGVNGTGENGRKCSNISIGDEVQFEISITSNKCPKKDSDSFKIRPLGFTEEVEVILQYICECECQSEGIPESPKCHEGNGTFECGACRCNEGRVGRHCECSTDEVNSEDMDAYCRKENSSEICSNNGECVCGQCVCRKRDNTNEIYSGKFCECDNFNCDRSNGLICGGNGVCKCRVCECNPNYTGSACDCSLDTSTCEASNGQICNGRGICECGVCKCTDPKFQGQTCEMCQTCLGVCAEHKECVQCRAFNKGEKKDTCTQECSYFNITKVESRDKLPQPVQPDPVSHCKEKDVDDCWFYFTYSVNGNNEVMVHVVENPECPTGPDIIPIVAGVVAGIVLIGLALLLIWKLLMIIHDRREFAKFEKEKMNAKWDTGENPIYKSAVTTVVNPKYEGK
Chain of Integrin beta-1 (Homo sapiens) + Integrin alpha-4 (Homo sapiens) (P13612 whole entry, looked up): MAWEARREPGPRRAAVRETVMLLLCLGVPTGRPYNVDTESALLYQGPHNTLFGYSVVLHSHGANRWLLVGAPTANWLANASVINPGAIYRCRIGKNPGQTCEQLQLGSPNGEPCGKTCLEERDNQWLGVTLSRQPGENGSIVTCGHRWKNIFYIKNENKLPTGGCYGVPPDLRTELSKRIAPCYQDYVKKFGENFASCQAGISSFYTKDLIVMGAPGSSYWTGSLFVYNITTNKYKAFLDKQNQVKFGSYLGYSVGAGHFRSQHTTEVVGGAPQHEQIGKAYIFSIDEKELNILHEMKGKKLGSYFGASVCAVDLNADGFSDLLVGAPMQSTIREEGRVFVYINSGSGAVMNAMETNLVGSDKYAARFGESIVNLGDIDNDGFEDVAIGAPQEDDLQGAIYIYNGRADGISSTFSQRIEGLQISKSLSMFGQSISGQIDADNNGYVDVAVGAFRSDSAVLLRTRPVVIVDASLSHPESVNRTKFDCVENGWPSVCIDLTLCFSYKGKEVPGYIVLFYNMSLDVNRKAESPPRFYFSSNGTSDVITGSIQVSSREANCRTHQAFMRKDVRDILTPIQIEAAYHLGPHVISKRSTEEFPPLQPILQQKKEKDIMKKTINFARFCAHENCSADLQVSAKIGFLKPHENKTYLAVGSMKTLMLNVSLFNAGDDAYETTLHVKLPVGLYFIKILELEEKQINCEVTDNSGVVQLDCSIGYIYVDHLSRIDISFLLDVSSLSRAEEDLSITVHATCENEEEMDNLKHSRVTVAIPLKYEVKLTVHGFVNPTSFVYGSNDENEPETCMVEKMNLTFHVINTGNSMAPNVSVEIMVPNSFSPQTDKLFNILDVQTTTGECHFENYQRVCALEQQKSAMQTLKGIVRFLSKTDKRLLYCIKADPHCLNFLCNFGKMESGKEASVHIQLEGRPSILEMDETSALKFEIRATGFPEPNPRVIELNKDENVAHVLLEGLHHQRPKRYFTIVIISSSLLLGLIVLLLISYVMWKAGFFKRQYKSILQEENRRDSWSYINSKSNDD
Chain of ATP-binding cassette sub-family B member 6 (Homo sapiens) (Q9NP58 whole entry, looked up): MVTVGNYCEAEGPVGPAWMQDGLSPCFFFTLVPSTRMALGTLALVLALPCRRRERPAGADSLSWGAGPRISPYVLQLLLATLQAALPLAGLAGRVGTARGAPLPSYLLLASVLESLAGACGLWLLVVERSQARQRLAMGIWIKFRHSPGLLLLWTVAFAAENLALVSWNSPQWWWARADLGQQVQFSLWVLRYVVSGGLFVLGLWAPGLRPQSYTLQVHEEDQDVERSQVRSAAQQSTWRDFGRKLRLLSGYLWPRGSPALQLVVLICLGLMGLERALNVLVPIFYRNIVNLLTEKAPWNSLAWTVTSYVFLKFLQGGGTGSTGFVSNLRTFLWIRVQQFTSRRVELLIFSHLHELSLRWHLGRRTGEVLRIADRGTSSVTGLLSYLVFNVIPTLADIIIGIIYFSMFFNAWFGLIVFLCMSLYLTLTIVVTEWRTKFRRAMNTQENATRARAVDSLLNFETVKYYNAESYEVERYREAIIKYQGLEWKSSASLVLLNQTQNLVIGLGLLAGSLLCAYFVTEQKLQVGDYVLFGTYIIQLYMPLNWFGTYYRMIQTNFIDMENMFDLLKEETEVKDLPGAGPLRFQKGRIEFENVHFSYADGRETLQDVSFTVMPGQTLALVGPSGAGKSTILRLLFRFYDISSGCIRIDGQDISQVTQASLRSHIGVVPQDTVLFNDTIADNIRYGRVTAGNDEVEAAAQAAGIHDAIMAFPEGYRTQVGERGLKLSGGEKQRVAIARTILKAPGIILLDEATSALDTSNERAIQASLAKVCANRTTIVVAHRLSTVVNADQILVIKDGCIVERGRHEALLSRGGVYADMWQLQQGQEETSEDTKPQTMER

Consider `CC1CCCC(C)N1NC(=O)c1ccc(Cl)c(S(N)(=O)=O)c1` (stereo not given), for which the percent of DMSO control GFP in assay [1] was 88% (inactive). The GFP response vs DMSO is 126% (inactive) in assay [2] and 85.8% (inactive) in [4]. For the same compound, the percent response of DMSO control in assay [3] was 91.3% (inactive). Further, in [5], the GFP response, % of DMSO was 96.3% (inactive). The compound further gave a double positive events in assay [6] of 65.1%. Also, the vesicle binding response in assay [6] is 128% (inactive). The inhibition was -3.24% (inactive) in [7], -5.07% (inactive) in assay [11] and 10% (inactive) in assay [15]. Moreover, the superoxide response (% of plate) in [8] is 98.3% (inactive). In addition, the aptamer binding inhibition in assay [9] is 3% (inactive). In addition, the response in assay [10] was -7.28% (inactive); in assay [12], -0.52% (inactive). The binding (% of control) in assay [13] was 101% (inactive). Moreover, the efflux inhibition (fraction of control) in assay [14] is 0.09 (inactive). In addition, the differentiation response in [16] was -0.82% (inactive).

Regarding `CCOC(=O)C1C(=O)OC(C)(C)C1C(C)C(=O)c1ccc(C)cc1` (stereo not given), the percent of DMSO control GFP in assay [1] was 100% (inactive). The GFP response vs DMSO in assay [2] was 103% (inactive); in [4], 110% (inactive). Besides, in assay [3], the percent response of DMSO control is 93.1% (inactive). The GFP response, % of DMSO in [5] was 116% (inactive). The double positive events in [6] is 61.9%. In addition, in [6], the vesicle binding response was 218% (inactive). The inhibition was -6.23% (inactive) in [7], -19% (inactive) in assay [11] and 5% (inactive) in assay [15]. Further, the superoxide response (% of plate) in [8] was 118% (inactive). The aptamer binding inhibition in [9] was 3% (inactive). Also, the response in assay [10] is -17.2% (inactive); in assay [12], -5.62% (inactive). Also, the binding (% of control) in assay [13] is 102% (inactive). Further, the efflux inhibition (fraction of control) in assay [14] was -0.09 (inactive). For the same compound, the differentiation response in [16] was 13.7% (inactive).

As for `COc1ccc(CNC(=O)N[C@H](C(=O)O)C(C)C)cc1OC`, the percent of DMSO control GFP in [1] is 92.6% (inactive). For the same compound, the GFP response vs DMSO in assay [2] was 119% (inactive); in assay [4], 81.4% (inactive). In addition, the percent response of DMSO control in assay [3] is 111% (inactive). Also, the GFP response, % of DMSO in assay [5] was 89.8% (inactive). Further, the double positive events in assay [6] is 53.2%. The vesicle binding response in assay [6] is 186% (inactive). The inhibition is -9.06% (inactive) in assay [7], -15.3% (inactive) in assay [11] and 3% (inactive) in assay [15]. In assay [8], the superoxide response (% of plate) was 112% (inactive). Besides, the aptamer binding inhibition in assay [9] was -5% (inactive). The figures for the response in [10] and in assay [12] were -4.83% (inactive) and 1.94% (inactive), respectively. The binding (% of control) in assay [13] was 98.1% (inactive). In addition, in assay [14], the efflux inhibition (fraction of control) was 0.3 (inactive). Also, the differentiation response in assay [16] was 7.37% (inactive).

Take `CCCCCC#CCC#CCC#CCC#CCCCC(=O)O`: the percent of DMSO control GFP in assay [1] is 106% (inactive). Further, the values for the GFP response vs DMSO in [2] and in [4] were 108% (inactive) and 106% (inactive), respectively. For the same compound, in assay [3], the percent response of DMSO control is 103% (inactive). For the same compound, the GFP response, % of DMSO in assay [5] was 116% (inactive). In addition, the double positive events in assay [6] turned out to be 62.5%. In assay [6], the vesicle binding response is 208% (inactive). For the same compound, the inhibition in assay [7] was -3.67% (inactive); in assay [11] it was 26.9% (inactive); in assay [15] it was 2% (inactive). The superoxide response (% of plate) in assay [8] is 123% (inactive). Moreover, in [9], the aptamer binding inhibition is 62% (active). In addition, the response is -11.7% (inactive) in assay [10] and 4.4% (inactive) in assay [12]. Further, the binding (% of control) in assay [13] was 90.5% (inactive). In addition, in assay [14], the efflux inhibition (fraction of control) was 0.04 (inactive). Moreover, in [16], the differentiation response was -10.9% (inactive).

In the case of `c1ccc(-c2ccccn2)nc1`, the percent of DMSO control GFP in [1] was 103% (inactive). Also, the GFP response vs DMSO in assay [2] is 112% (inactive); in assay [4], 101% (inactive). In addition, in assay [3], the percent response of DMSO control is 107% (inactive). The GFP response, % of DMSO in assay [5] was 102% (inactive). The compound also showed a double positive events in assay [6] of 54.1%. Moreover, in assay [6], the vesicle binding response was 157% (inactive). The values for the inhibition in assay [7], in assay [11] and in assay [15] were 6.95% (inactive), -7.99% (inactive) and 55% (active), respectively. Moreover, the superoxide response (% of plate) in assay [8] is 96.7% (inactive). Moreover, in [9], the aptamer binding inhibition is 8% (inactive). For the same compound, the response in assay [10] is -1.6% (inactive); in assay [12], -2.77% (inactive). For the same compound, the binding (% of control) in [13] is 101% (inactive). Besides, the efflux inhibition (fraction of control) in assay [14] is -0.08 (inactive). Further, in [16], the differentiation response was -4.57% (inactive).

The term inhibition denotes the drop in the measured response relative to a control, in per cent.

Values taken from PubChem BioAssay.
